“And” between values parts separate entries of the source, which are not always exact repeats. Equal entries are not always repeated. Unmarked numbers belong to inactive results.
The compounds below were run on TDF (assay: H1.0 immunofluorescence intensity relative to DMSO (% of DMSO); higher = stronger H1.0 induction, active = 120 or more). Conditions: concentration: 10 µM; 24 h.
Procedure, shortened: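 Using 384-well plates with 800 cells per well in RPMI plus 10% FBS, HCC1569 and TDF cells were exposed to compounds at 10 µM, in triplicate, for 24 h at 37 °C. Imaging of six fields per well at ×10 followed H1.0 and DAPI staining. The reported quantity, H1.0 nuclear intensity or cell number, is a median of replicates given as percent of the plate control, and HCC1569 values were smoothed for positional effects.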
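Note: TDF is a line of transformed human dermal fibroblasts of mesenchymal origin.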

Row | Compound | H1.0 immunofluorescence intensity
1 | COc1ccc2cc(OCC3(C(=O)O)CN(C(=O)c4ccc(F)cc4)C3)ccc2c1 | 93.7
2 | CN1CCCC1c1cccnc1.Cc1ccc(C(=O)OC(C(=O)O)C(OC(=O)c2ccc(C)cc2)C(=O)O)cc1 (stereo not drawn) [(+)-Nicotine (+)-di-p-toluoyl tartrate] | 88.1
3 | CCCC(=O)NCCc1c2n(c3ccc(OC)cc13)Cc1ccccc1-2 | 97.1
4 | Nc1nc(Cl)nc2c1ncn2C1OC(CO)C(O)C1F (stereo not given) [Clofarabine] | 119
5 | Clc1ccc(CCC(Cn2ccnc2)Sc2c(Cl)cccc2Cl)cc1.O=[N+]([O-])O (stereo not given) [Butoconazole nitrate] | 93
6 | Cl.O=C(O)C1=CCNCC1 [Isoguvacine hydrochloride] | 106
7 | CC(=O)NC1C(N=C(N)N)C=C(C(=O)O)OC1C(O)C(O)CO (stereo not given) | 99.2
8 | CC1CC2C3CCC4=CC(=O)C=CC4(C)C3(F)C(O)CC2(C)C1(O)C(=O)CO (stereo not given) [Betamethasone] | 75.2
9 | COc1cc(-c2oc3cc(O)cc(O)c3c(=O)c2OC2OC(CO)C(O)C(O)C2O)ccc1O (stereo not given) [Isorhamnetine-3-glucoside] | 97.6
10 | O=c1cc(-c2ccc(O)cc2)oc2cc(O)cc(O)c12 [Apigenin] | 89.2
11 | NC(=O)N1C(=O)/C(=C(\O)c2cccs2)c2cc(Cl)ccc21 | 94.8
12 | COC1CC2CCC(C)C(O)(O2)C(=O)C(=O)N2CCCCC2C(=O)OC(C(C)CC2CCC(O)C(OC)C2)CC(=O)C(C)C=C(C)C(O)C(OC)C(=O)C(C)CC(C)C=CC=CC=C1C (stereo not given) [Rapamycin] | 86.7
13 | C#CC1(O)CCC2C3CCC4=CC(=O)CCC4C3CCC21CC (stereo not given) [Levonorgestrel] | 99.8
14 | CC(=O)OC1C(C)OC(Oc2c(-c3ccc(O)cc3)oc3cc(O)cc(O)c3c2=O)C(O)C1OC(C)=O (stereo not given) [RSK Inhibitor, SL0101] | 102
15 | COc1cc2c(cc1OC)-c1cc(=Nc3c(C)cc(C)cc3C)n(C)c(=O)n1CC2.Cl [Trequinsin hydrochloride] | 85
16 | Nc1nc(Nc2ccc(S(N)(=O)=O)cc2)nn1C(=S)Nc1c(F)cccc1F [Cdk1/2 Inhibitor III] | 133 (active)
17 | O=C1CC(c2ccc(O)c(O)c2)Oc2c1ccc(OC1OC(CO)C(O)C(O)C1O)c2O (stereo not given) [Flavanomarein] | 94.9
18 | Cl.O=C(O)C1=CCCNC1 [Guvacine hydrochloride] | 103
19 | Cc1cc(NC(=O)CS(=O)(=O)c2cn(Cc3cc(Br)ccc3F)c3ccccc23)no1 | 90
20 | CC(C)Cc1ccc(C(C)C(=O)NO)cc1 (stereo not given) [Ibuproxam] | 87.3

Row | Compound | H1.0 immunofluorescence intensity
21 | CC(=O)OC1(C(C)=O)CCC2C3CC(C)C4=CC(=O)CCC4(C)C3CCC21C (stereo not given) [Medroxyprogesterone 17-Acetate] | 102
22 | Cc1ccc(NC(=O)c2ccc(CN3CCN(C)CC3)cc2)cc1Nc1nccc(-c2cccnc2)n1 [Imatinib] | 107
23 | CCCc1cc(C(N)=S)ccn1 [Prothionamide] | 99.4
24 | CCCCCCCCc1ccc(CCC(N)(CO)CO)cc1.Cl | 210 (active)
25 | Cc1ccc(NC(=O)c2ccc(CN3CCN(C)CC3)cc2)cc1Nc1nc(-c2cccnc2)cs1 [Masatinib(AB1010)] | 109
26 | CN(C)c1ccc(C=C2C(=O)Nc3ccccc32)cc1 | 97 and 108 and 101
27 | CC1COc2c(N3CCN(C)CC3)c(F)cc3c(=O)c(C(=O)O)cn1c23 (stereo not given) [Ofloxacin] | 95
28 | CCCCC=CCCCCCCCC(=O)O [9(E)-Tetradecenoic acid] | 98.8
29 | CN=C(NC#N)NCCSCc1nc[nH]c1C [Cimetidine] | 102
30 | CC(C(=O)O)c1ccc(CC2CCCC2=O)cc1 (stereo not given) [loxoprofen] | 88.6
31 | CCC(C)C(=O)OC1CC(O)C=C2C=CC(C)C(CCC3CC(O)CC(=O)O3)C21 (stereo not given) [Pravastatin Lactone] | 91.6
32 | CCN(CC)C(=S)SSC(=S)N(CC)CC [Disulfiram] | 123 (active)
33 | COc1ccc(S(=O)(=O)Nc2cc(Cl)cc(Cl)c2OC)cc1N1CCNCC1.Cl | 93.4
34 | CC(=O)OC1CC2(C)C(CC(O)C3C4(C)CCC(O)C(C)C4CCC32C)C1=C(CCC=C(C)C)C(=O)[O-].[Na+] (stereo not given) [Fusidic acid sodium] | 89.5
35 | O=C([O-])C=CC(O)c1ccc(Cl)cc1.[Na+] (stereo not given) | 95.7
36 | O=C(c1cc(O)c(O)c([N+](=O)[O-])c1)c1ccccc1F | 95.7
37 | Cc1cn(C2CC(N=[N+]=[N-])C(CO)O2)c(=O)[nH]c1=O (stereo not given) [3'-Azido-3'-deoxythymidine] | 96.8
38 | COc1cc2nc(N3CCN(C(=O)C4COc5ccccc5O4)CC3)nc(N)c2cc1OC (stereo not given) [Doxazosin] | 100
39 | OCC1OC(n2cnc3c(NCCc4ccccc4)ncnc32)C(O)C1O (stereo not given) [N6-2-Phenylethyladenosine] | 87.8
40 | CCCC(=O)NCCc1c2n(c3ccc(OC)cc13)CCCc1ccccc1-2 | 84.7

From the supplement of paper PMC7156485
